# According to PubChem BioAssay AID1159580 (chemical genetic matrix, 2015):
# “And” between values parts separate entries of the source, which are not always exact repeats. Identical values can stand only once. Among all 5,500 compounds or so, about 2,000 (36%) were called active. Not shown: some 18% with an inconclusive outcome. This is one part of the list. A number with no mark means an inactive call. Cut-off read from the data, not from the text of the source: active = normalized growth mostly below about 0.91 (no sharp cut-off); inconclusive = no clear call, values can overlap the other calls; inactive = mostly above about 0.92.
# Test: chemical genetic growth profiling, strain panel (AID 1159580);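 note: tested at 20 µM; growth read once vehicle control cultures reached saturation at 30 °C; 1 = growth at the plate median or of vehicle wells; lower values mean less growth of the strain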
# Settings: S. cerevisiae deletion strains, growth OD
# [1] = locus YHR030C, strain SLT2, hits give low values
# [2] = locus YHR079C, strain IRE1, hits give low values
# [3] = locus YJL095W, strain BCK1, hits give low values
# [4] = locus YJR066W, strain TOR1, hits give low values
# [5] = locus YLR113W, strain HOG1, hits give low values
# [6] = locus YNL183C, strain NPR1, hits give low values
# [7] = locus YOR231W, strain MKK1, hits give low values
# [8] = locus YPL256C, strain CLN2, hits give low values
compound,measurement,setting,value
COc1c(-c2coc3cc4c(cc3c2=O)CC(O)C(C)(C)O4)ccc2c1C=CC(C)(C)O2 (stereo not drawn),normalized growth,"locus YAL021C, strain ccr4, hits give low values",0.992
same,normalized growth,"locus YAL026C, strain drs2, hits give low values",0.978
same,normalized growth,"locus YAL030W, strain snc1, hits give low values",0.996
same,normalized growth,"locus YBL061C, strain skt5, hits give low values",0.983
same,normalized growth,"locus YBR009C, strain hhf1, hits give low values",0.97
same,normalized growth,"locus YBR023C, strain chs3, hits give low values",0.983
same,normalized growth,"locus YBR171W, strain sec66, hits give low values",0.973
same,normalized growth,"locus YBR231C, strain swc5, hits give low values",0.989
same,normalized growth,"locus YBR279W, strain paf1, hits give low values",0.989
same,normalized growth,"locus YCL011C, strain gbp2, hits give low values",0.992
same,normalized growth,"locus YCL016C, strain dcc1, hits give low values",0.986
same,normalized growth,"locus YCL069W, strain vba3, hits give low values",0.97
same,normalized growth,"locus YCR088W, strain abp1, hits give low values",0.979
same,normalized growth,"locus YDL005C, strain med2, hits give low values",0.972
same,normalized growth,"locus YDL040C, strain nat1, hits give low values",0.987
same,normalized growth,"locus YDR001C, strain nth1, hits give low values",0.979
same,normalized growth,"locus YDR069C, strain doa4, hits give low values",1
same,normalized growth,"locus YDR137W, strain rgp1, hits give low values",0.902
same,normalized growth,"locus YDR159W, strain sac3, hits give low values",0.973
same,normalized growth,"locus YDR195W, strain ref2",1.05
same,normalized growth,"locus YDR297W, strain sur2, hits give low values",0.978
same,normalized growth,"locus YDR334W, strain swr1, hits give low values",0.958
same,normalized growth,"locus YDR335W, strain msn5, hits give low values",0.974
same,normalized growth,"locus YDR392W, strain spt3, hits give low values",0.829
same,normalized growth,"locus YEL003W, strain gim4, hits give low values",0.99
same,normalized growth,"locus YEL037C, strain rad23, hits give low values",0.973
same,normalized growth,"locus YEL061C, strain CIN8 (second series), hits give low values",0.98
same,normalized growth,"locus YER015W, strain faa2, hits give low values",0.991
same,normalized growth,"locus YER016W, strain bim1, hits give low values",0.992
same,normalized growth,"locus YER111C, strain swi4, hits give low values",0.973
same,normalized growth,"locus YER155C, strain BEM2 (second series), hits give low values",0.967
same,normalized growth,"locus YFR010W, strain ubp6, hits give low values",0.989
same,normalized growth,"locus YGL167C, strain pmr1, hits give low values",0.969
same,normalized growth,"locus YGL173C, strain kem1, hits give low values",0.989
same,normalized growth,"locus YGL227W, strain vid30, hits give low values",0.992
same,normalized growth,"locus YGL240W, strain doc1, hits give low values",0.979
same,normalized growth,"locus YGL253W, strain hxk2, hits give low values",0.983
same,normalized growth,"locus YHR013C, strain ard1, hits give low values",0.954
same,normalized growth,"locus YHR027C, strain rpn1, hits give low values",1
same,normalized growth,[1],0.932
same,normalized growth,[2],0.929
same,normalized growth,"locus YHR142W, strain chs7, hits give low values",0.942
same,normalized growth,"locus YJL092W, strain hpr5, hits give low values",0.99
same,normalized growth,"locus YJL095W, strain BCK1 (second series), hits give low values",0.983
same,normalized growth,[3],0.94
same,normalized growth,"locus YJL115W, strain asf1, hits give low values",0.971
same,normalized growth,"locus YJL129C, strain trk1, hits give low values",0.887
same,normalized growth,"locus YJL154C, strain vps35, hits give low values",0.97
same,normalized growth,"locus YJL164C, strain tpk1, hits give low values",0.974
same,normalized growth,"locus YJL166W, strain qcr8, hits give low values",0.979
same,normalized growth,"locus YJL187C, strain SWE1, hits give low values",0.991
same,normalized growth,[4],0.865
same,normalized growth,"locus YKL160W, strain elf1, hits give low values",0.992
same,normalized growth,"locus YKR026C, strain gcn3, hits give low values",0.957
same,normalized growth,"locus YKR091W, strain srl3, hits give low values",0.992
same,normalized growth,"locus YLL001W, strain dnm1, hits give low values",0.991
same,normalized growth,"locus YLL026W, hits give low values",0.989
same,normalized growth,"locus YLL041C, strain sdh2, hits give low values",1.01
same,normalized growth,"locus YLR027C, strain aat2, hits give low values",0.996
same,normalized growth,[5],0.996
same,normalized growth,"locus YLR221C, strain rsa3, hits give low values",0.991
same,normalized growth,"locus YLR258W, strain gsy2, hits give low values",0.965
same,normalized growth,"locus YLR262C, strain YPT6 (second series), hits give low values",0.877
same,normalized growth,"locus YLR320W, strain mms22, hits give low values",0.962
same,normalized growth,"locus YLR342W, strain FKS1, hits give low values",0.98
same,normalized growth,"locus YLR357W, strain rsc2, hits give low values",0.967
same,normalized growth,"locus YLR370C, strain arc18, hits give low values",0.995
same,normalized growth,"locus YLR384C, strain iki3, hits give low values",0.976
same,normalized growth,"locus YML120C, strain ndi1, hits give low values",1.01
same,normalized growth,"locus YMR058W, strain fet3, hits give low values",0.993
same,normalized growth,"locus YMR125W, strain sto1, hits give low values",0.988
same,normalized growth,"locus YMR129W, hits give low values",0.982
same,normalized growth,"locus YMR205C, strain PFK2, hits give low values",0.961
same,normalized growth,"locus YMR231W, strain pep5, hits give low values",0.963
same,normalized growth,"locus YNL071W, strain lat1, hits give low values",0.975
same,normalized growth,[6],0.922
same,normalized growth,"locus YNL209W, strain ssb2, hits give low values",1
same,normalized growth,"locus YNL248C, strain rpa49, hits give low values",0.971
same,normalized growth,"locus YNL322C, strain KRE1 (second series), hits give low values",1.02
same,normalized growth,"locus YNR049C, strain mso1, hits give low values",0.99
same,normalized growth,"locus YOR001W, strain rrp6, hits give low values",0.973
same,normalized growth,"locus YOR070C, strain gyp1, hits give low values",0.992
same,normalized growth,"locus YOR080W, strain dia2, hits give low values",0.994
same,normalized growth,"locus YOR083W, strain WHI5, hits give low values",0.978
same,normalized growth,"locus YOR106W, strain vam3, hits give low values",0.962
same,normalized growth,[7],0.94
same,normalized growth,"locus YOR265W, strain rbl2, hits give low values",0.98
same,normalized growth,"locus YOR270C, strain vph1, hits give low values",0.608 (active)
same,normalized growth,"locus YOR290C, strain snf2, hits give low values",0.955
same,normalized growth,"locus YPL051W, strain arl3, hits give low values",0.972
same,normalized growth,"locus YPL078C, strain atp4, hits give low values",0.972
same,normalized growth,"locus YPL106C, strain sse1, hits give low values",1.01
same,normalized growth,"locus YPL240C, strain hsp82, hits give low values",0.982
same,normalized growth,[8],0.922
COc1c(CC(=O)c2cc3c(cc2O)OC(C)(C)C(O)C3)ccc2c1C=CC(C)(C)O2 (stereo not drawn),normalized growth,"locus YBR021W, strain FUR4, hits give low values",0.653 (active)
same,normalized growth,"locus YBR229C, strain ROT2, hits give low values",0.998
same,normalized growth,"locus YCL029C, strain bik1, hits give low values",0.975
same,normalized growth,"locus YDL035C, strain GPR1, hits give low values",1.01
same,normalized growth,"locus YDL074C, strain BRE1, hits give low values",0.926
same,normalized growth,"locus YDL101C, strain DUN1, hits give low values",1.01
same,normalized growth,"locus YDL185W, strain tfp1, hits give low values",1
same,normalized growth,"locus YDL192W, strain arf1, hits give low values",0.96
same,normalized growth,"locus YDR101C, strain arx1, hits give low values",0.974
same,normalized growth,"locus YDR162C, strain NBP2, hits give low values",1.01
same,normalized growth,"locus YDR318W, strain mcm21, hits give low values",0.984
same,normalized growth,"locus YDR388W, hits give low values",0.994
same,normalized growth,"locus YDR502C, strain sam2, hits give low values",1.01
same,normalized growth,"locus YEL061C, strain CIN8, hits give low values",1.01
same,normalized growth,"locus YER110C, hits give low values",1.01
same,normalized growth,"locus YER155C, strain BEM2, hits give low values",0.989
same,normalized growth,"locus YER167W, strain BCK2, hits give low values",1
same,normalized growth,"locus YGL078C, strain dbp3, hits give low values",1.01
same,normalized growth,"locus YGL086W, strain mad1, hits give low values",0.979
same,normalized growth,"locus YGL248W, strain PDE1, hits give low values",1.02
same,normalized growth,"locus YGR078C, strain PAC10, hits give low values",1.03
same,normalized growth,"locus YGR135W, strain pre9, hits give low values",1.05
same,normalized growth,"locus YGR252W, strain gcn5, hits give low values",0.937
same,normalized growth,[1],0.955
same,normalized growth,"locus YHR079C, strain IRE1 (second series), hits give low values",1
same,normalized growth,[2],0.958
same,normalized growth,"locus YHR094C, strain hxt1, hits give low values",1.01
same,normalized growth,"locus YHR129C, strain ARP1, hits give low values",0.997
same,normalized growth,"locus YHR200W, strain rpn10, hits give low values",1
same,normalized growth,"locus YIL066C, strain RNR3, hits give low values",0.997
same,normalized growth,"locus YIL073C, strain SPO22, hits give low values",1.05
same,normalized growth,"locus YIL125W, strain kgd1, hits give low values",0.982
same,normalized growth,"locus YIR030C, strain dcg1, hits give low values",0.987
same,normalized growth,[3],0.981 and 0.988
same,normalized growth,"locus YJL134W, strain LCB3, hits give low values",0.996
same,normalized growth,"locus YJL168C, strain set2, hits give low values",1.02
same,normalized growth,"locus YJL187C, strain SWE1 (second series), hits give low values",1.02
same,normalized growth,[4],0.935
same,normalized growth,"locus YKL009W, strain mrt4, hits give low values",0.992
same,normalized growth,"locus YKL068W, hits give low values",1
same,normalized growth,"locus YKL085W, strain MDH1 (second series), hits give low values",0.998
same,normalized growth,"locus YKL085W, strain MDH1, hits give low values",0.998
same,normalized growth,"locus YKR001C, strain vps1, hits give low values",0.961
same,normalized growth,"locus YLR039C, strain RIC1, hits give low values",1.08
same,normalized growth,"locus YLR058C, strain SHM2, hits give low values",0.999
same,normalized growth,"locus YLR102C, strain apc9, hits give low values",0.992
same,normalized growth,[5],0.961
same,normalized growth,"locus YLR262C, strain YPT6, hits give low values",1.02
same,normalized growth,"locus YLR268W, strain sec22, hits give low values",0.977
same,normalized growth,"locus YLR371W, strain rom2, hits give low values",0.998
same,normalized growth,"locus YLR418C, strain cdc73, hits give low values",0.938
same,normalized growth,"locus YML016C, strain PPZ1, hits give low values",0.999
same,normalized growth,"locus YML032C, strain rad52, hits give low values",0.982
same,normalized growth,"locus YML124C, strain tub3, hits give low values",0.984
same,normalized growth,"locus YMR078C, strain ctf18, hits give low values",1
same,normalized growth,"locus YMR223W, strain ubp8, hits give low values",1.01
same,normalized growth,"locus YMR263W, strain SAP30, hits give low values",0.996
same,normalized growth,"locus YMR307W, strain GAS1, hits give low values",0.807
same,normalized growth,"locus YNL067W, strain RPL9B, hits give low values",1.01
same,normalized growth,"locus YNL128W, strain TEP1, hits give low values",1.01
same,normalized growth,"locus YNL153C, strain GIM3, hits give low values",1.06
same,normalized growth,[6],0.937
same,normalized growth,"locus YNL233W, strain BNI4, hits give low values",0.997
same,normalized growth,"locus YNL250W, strain rad50, hits give low values",1.06
same,normalized growth,"locus YNL271C, strain bni1, hits give low values",0.996
same,normalized growth,"locus YNL298W, strain CLA4, hits give low values",0.991
same,normalized growth,"locus YNL307C, strain MCK1, hits give low values",0.988
same,normalized growth,"locus YNR052C, strain pop2, hits give low values",0.993
same,normalized growth,"locus YOL012C, strain htz1",1.64
same,normalized growth,"locus YOL147C, strain pex11, hits give low values",0.988
same,normalized growth,"locus YOR061W, strain CKA2, hits give low values",0.996
same,normalized growth,"locus YOR069W, strain VPS5, hits give low values",1
same,normalized growth,"locus YOR136W, strain idh2, hits give low values",0.996
same,normalized growth,"locus YOR144C, strain elg1, hits give low values",0.995
same,normalized growth,"locus YOR184W, strain ser1, hits give low values",0.851 (active)
same,normalized growth,[7],0.951
same,normalized growth,"locus YOR316C, strain cot1, hits give low values",0.998
same,normalized growth,"locus YPL055C, strain LGE1, hits give low values",0.942
same,normalized growth,[8],0.962
same,normalized growth,"locus YPR119W, strain clb2, hits give low values",0.999
same,normalized growth,"locus YPR141C, strain kar3, hits give low values",1
same,normalized growth,"locus YPR163C, strain tif3, hits give low values",0.988
same,normalized growth,"locus YPR167C, strain met16, hits give low values",1
same,normalized growth,"strain wtn01, hits give low values",0.972
